Results from article PMC7862700, “An all-to-all approach to the identification of sequence-specific readers for epigenetic DNA modifications on cytosine”.

Experiments:
Experiment in all cases: DAPPL (digital affinity profiling via proximity ligation, sequencing); 10 mM Tris-HCl pH 7.5, 50 mM NaCl, 1 mM DTT, 4% glycerol, room temperature, 30 min; GST-TFs on glutathione beads, 16-mer random dsDNA library, 0.1% formaldehyde crosslink after washing; high values mean tight binding
FEV = molecular target: T1, FEV (Homo sapiens, UniProt Q99581 1-238); settings: protein: recombinant; tags: N-terminal GST; dsDNA, one strand shown
T1 sequence: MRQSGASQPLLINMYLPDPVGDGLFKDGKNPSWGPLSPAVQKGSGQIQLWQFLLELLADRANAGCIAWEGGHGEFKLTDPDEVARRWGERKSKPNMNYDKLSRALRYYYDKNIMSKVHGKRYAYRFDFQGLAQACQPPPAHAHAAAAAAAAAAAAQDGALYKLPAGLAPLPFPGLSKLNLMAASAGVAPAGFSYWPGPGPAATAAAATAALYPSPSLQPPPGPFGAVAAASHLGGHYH
Outline: (§1)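 Human transcription factors were made in yeast as GST fusions, captured on glutathione beads and barcoded with DNA. With a tag-only sample included, the pool was incubated with 200 nmole of a random double-stranded 16-mer DNA library in Tris/NaCl/DTT/glycerol buffer at room temperature for 30 min, then crosslinked with 0.1% formaldehyde after washing, ligated by proximity, amplified and sequenced. For binding signal, each hexamer's read frequency for a factor is divided by its frequency for the tag-only sample.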

ETV5 = ETV5 (Homo sapiens, UniProt P41161 1-510); settings: protein: recombinant; tags: N-terminal GST; dsDNA, one strand shown
Outline: as §1

HSF1 = HSF1 (Homo sapiens, UniProt Q00613 1-529); settings: protein: recombinant; tags: N-terminal GST; chain copies: 3; dsDNA, one strand shown
Outline: as §1

SPIC = molecular target: T2, SPIC (Homo sapiens, UniProt Q8N5J4 1-248); settings: protein: recombinant; tags: N-terminal GST; dsDNA, one strand shown
T2 sequence: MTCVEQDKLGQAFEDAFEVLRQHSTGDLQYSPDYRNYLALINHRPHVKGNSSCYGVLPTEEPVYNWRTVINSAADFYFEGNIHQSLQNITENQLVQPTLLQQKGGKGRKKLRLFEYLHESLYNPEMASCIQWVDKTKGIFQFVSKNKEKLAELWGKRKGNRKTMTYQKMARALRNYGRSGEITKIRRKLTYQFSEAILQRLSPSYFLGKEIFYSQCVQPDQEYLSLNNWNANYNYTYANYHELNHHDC
Outline: as §1

ELF4 = ELF4 (Homo sapiens, UniProt Q99607 1-663); settings: protein: recombinant; tags: N-terminal GST; dsDNA, one strand shown
Outline: as §1

ELK4 = molecular target: T3, ELK4 (Homo sapiens, UniProt P28324-2 1-405); settings: protein: recombinant; tags: N-terminal GST; dsDNA, one strand shown
T3 sequence: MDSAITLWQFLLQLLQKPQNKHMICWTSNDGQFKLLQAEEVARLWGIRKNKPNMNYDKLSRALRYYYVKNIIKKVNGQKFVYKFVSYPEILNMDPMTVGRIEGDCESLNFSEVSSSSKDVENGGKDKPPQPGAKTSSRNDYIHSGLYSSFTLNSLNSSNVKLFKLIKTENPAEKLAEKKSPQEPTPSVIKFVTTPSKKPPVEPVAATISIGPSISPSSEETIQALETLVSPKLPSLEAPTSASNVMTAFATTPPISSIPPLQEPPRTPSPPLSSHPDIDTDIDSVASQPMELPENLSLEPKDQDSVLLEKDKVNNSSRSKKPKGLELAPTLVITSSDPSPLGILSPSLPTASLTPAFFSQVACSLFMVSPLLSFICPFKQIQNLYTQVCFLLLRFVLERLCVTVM
Outline: as §1

ETV2 = molecular target: T4, ETV2 (Homo sapiens, UniProt O00321 1-342); settings: protein: recombinant; tags: N-terminal GST; dsDNA, one strand shown
T4 sequence: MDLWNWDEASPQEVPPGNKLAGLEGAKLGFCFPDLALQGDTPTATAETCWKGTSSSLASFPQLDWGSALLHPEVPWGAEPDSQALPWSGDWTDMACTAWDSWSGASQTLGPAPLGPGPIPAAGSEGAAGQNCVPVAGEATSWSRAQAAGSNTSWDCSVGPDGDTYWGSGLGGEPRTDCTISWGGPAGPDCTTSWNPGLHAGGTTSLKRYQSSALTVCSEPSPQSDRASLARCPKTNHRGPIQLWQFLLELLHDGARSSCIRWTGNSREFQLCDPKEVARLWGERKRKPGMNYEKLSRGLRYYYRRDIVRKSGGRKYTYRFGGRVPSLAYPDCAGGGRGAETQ
Outline: as §1

ELF3 = molecular target: T5, ELF3 (Homo sapiens, UniProt P78545 1-371); settings: protein: recombinant; tags: N-terminal GST; dsDNA, one strand shown
T5 sequence: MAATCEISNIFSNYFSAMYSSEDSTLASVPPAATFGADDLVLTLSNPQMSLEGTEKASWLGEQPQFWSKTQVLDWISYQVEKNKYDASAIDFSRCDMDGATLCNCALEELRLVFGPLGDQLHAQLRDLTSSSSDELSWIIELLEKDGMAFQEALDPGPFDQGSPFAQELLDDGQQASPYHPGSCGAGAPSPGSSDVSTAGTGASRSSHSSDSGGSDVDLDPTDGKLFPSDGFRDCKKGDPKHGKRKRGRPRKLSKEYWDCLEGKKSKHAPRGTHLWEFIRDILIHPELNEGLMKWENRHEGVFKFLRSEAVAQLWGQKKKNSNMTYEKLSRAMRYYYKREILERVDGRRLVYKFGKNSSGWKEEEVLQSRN
Outline: as §1

CRX = CRX (Homo sapiens, UniProt O43186 1-299); settings: protein: recombinant; tags: N-terminal GST; dsDNA, one strand shown
Outline: as §1

ETV1 = ETV1 (Homo sapiens, UniProt P50549 1-477); settings: protein: recombinant; tags: N-terminal GST; dsDNA, one strand shown
Outline: as §1

ERF = molecular target: T6, ERF (Homo sapiens, UniProt P50548 1-548); settings: protein: recombinant; tags: N-terminal GST; dsDNA, one strand shown
T6 sequence: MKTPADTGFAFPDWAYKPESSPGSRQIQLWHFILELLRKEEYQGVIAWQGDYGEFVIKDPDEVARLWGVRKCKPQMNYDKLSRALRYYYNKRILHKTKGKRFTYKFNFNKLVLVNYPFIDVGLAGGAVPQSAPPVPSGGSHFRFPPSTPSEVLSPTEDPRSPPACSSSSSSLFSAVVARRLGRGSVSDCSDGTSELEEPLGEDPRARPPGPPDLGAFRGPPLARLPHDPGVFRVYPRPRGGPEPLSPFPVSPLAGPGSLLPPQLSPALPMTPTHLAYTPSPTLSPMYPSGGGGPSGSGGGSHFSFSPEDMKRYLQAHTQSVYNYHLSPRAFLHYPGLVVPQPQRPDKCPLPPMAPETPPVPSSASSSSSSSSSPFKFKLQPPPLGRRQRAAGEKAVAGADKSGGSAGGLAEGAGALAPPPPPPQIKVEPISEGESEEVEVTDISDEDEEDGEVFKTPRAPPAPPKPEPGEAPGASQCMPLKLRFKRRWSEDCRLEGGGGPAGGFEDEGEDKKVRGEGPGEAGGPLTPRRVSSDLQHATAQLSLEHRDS
Outline: as §1

ETV3L = molecular target: T7, ETV3L (Homo sapiens, UniProt Q6ZN32 1-361); settings: protein: recombinant; tags: N-terminal GST; dsDNA, one strand shown
T7 sequence: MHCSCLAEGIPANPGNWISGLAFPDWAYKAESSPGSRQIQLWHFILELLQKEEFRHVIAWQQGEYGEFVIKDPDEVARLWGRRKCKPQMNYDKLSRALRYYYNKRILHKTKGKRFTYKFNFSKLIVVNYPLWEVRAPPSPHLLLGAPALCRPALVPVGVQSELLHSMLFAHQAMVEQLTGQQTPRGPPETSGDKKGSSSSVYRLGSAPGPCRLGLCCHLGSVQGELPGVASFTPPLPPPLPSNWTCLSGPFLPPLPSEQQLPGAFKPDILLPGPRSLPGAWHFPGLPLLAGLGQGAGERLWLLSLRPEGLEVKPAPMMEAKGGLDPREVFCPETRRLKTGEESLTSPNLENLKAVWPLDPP
Outline: as §1

ETS2 = molecular target: T8, ETS2 (Homo sapiens, UniProt P15036 1-469); settings: protein: recombinant; tags: N-terminal GST; dsDNA, one strand shown
T8 sequence: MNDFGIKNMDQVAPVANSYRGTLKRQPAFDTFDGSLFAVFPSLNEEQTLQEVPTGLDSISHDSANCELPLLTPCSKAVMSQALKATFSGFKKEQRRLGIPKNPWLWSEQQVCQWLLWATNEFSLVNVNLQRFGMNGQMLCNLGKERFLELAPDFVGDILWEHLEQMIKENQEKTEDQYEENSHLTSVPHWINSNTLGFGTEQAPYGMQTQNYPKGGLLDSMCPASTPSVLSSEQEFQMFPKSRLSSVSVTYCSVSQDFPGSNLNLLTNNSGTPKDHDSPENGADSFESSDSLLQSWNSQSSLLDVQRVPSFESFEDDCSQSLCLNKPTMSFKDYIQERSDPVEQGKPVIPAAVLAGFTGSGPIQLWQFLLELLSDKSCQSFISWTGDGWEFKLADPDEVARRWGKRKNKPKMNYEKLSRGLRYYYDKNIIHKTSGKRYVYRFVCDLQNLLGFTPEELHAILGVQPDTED
Outline: as §1

SPDEF = molecular target: T9, SPDEF (Homo sapiens, UniProt O95238 1-335); settings: protein: recombinant; tags: N-terminal GST; dsDNA, one strand shown
T9 sequence: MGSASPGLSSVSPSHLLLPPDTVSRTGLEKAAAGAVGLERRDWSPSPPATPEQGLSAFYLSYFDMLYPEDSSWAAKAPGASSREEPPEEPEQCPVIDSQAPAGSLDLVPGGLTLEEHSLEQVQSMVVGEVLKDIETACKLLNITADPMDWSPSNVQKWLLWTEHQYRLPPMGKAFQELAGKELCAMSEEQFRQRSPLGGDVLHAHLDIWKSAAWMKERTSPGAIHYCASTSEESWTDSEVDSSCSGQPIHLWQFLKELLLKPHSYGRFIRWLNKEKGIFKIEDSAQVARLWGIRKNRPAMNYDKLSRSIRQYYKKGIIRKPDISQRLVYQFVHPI
Outline: as §1

ETV7 = molecular target: T10, ETV7 (Homo sapiens, UniProt Q9Y603 1-341); settings: protein: recombinant; tags: N-terminal GST; dsDNA, one strand shown
T10 sequence: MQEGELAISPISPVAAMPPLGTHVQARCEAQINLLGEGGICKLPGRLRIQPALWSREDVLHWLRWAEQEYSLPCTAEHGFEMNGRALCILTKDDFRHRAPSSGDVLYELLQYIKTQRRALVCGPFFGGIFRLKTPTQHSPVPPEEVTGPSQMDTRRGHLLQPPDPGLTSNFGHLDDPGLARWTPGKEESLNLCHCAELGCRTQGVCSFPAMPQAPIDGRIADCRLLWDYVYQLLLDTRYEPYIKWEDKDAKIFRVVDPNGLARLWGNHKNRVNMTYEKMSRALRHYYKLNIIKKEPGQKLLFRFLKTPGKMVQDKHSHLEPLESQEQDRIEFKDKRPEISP
Outline: as §1

ELF5 = molecular target: T11, ELF5 (Homo sapiens, UniProt Q9UKW6-2 1-255); settings: protein: recombinant; tags: N-terminal GST; dsDNA, one strand shown
T11 sequence: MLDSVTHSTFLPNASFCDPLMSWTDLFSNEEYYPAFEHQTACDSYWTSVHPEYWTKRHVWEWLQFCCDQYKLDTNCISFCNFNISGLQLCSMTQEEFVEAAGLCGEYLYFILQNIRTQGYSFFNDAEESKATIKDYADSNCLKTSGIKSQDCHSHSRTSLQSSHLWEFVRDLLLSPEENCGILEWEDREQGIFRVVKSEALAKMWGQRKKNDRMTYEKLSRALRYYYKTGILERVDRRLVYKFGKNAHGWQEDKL
Outline: as §1

ETV3 = molecular target: T12, ETV3 (Homo sapiens, UniProt P41162-2 1-143); settings: protein: recombinant; tags: N-terminal GST; dsDNA, one strand shown
T12 sequence: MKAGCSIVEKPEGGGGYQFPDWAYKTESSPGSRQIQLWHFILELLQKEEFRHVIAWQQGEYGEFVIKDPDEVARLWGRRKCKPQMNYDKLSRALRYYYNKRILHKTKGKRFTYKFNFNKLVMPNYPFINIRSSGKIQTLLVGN
Outline: as §1

ETV6 = ETV6 (Homo sapiens, UniProt P41212 1-452); settings: protein: recombinant; tags: N-terminal GST; dsDNA, one strand shown
Outline: as §1

Chain of ETV1 (P50549 whole entry): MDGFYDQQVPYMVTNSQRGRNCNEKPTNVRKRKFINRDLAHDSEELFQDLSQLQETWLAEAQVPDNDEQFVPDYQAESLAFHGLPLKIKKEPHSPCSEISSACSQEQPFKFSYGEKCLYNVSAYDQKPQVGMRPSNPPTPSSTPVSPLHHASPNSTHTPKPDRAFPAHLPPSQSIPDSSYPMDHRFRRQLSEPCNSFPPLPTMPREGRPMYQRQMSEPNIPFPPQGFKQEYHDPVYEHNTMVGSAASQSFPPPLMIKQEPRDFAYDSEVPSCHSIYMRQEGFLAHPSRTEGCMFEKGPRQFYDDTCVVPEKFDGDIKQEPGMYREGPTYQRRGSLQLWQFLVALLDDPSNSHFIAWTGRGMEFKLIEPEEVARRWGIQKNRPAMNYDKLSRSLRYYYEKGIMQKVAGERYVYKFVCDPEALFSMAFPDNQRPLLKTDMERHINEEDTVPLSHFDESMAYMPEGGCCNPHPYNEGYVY
Chain of ETV5 (P41161 whole entry): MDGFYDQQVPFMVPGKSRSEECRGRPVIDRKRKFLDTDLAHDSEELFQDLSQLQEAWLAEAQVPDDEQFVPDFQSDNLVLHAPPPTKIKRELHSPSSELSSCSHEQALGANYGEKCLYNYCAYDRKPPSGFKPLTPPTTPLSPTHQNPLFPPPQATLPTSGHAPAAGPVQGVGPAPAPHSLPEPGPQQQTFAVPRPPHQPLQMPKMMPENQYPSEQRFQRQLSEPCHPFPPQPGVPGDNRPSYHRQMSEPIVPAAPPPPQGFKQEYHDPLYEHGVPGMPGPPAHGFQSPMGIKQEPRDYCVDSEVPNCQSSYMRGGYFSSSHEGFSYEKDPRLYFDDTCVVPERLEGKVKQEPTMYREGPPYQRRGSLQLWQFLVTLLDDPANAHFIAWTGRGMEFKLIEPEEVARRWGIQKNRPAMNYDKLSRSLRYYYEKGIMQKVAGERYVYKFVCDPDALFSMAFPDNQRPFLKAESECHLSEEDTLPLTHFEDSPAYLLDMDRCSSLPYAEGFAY
Chain of ELF4 (Q99607 whole entry): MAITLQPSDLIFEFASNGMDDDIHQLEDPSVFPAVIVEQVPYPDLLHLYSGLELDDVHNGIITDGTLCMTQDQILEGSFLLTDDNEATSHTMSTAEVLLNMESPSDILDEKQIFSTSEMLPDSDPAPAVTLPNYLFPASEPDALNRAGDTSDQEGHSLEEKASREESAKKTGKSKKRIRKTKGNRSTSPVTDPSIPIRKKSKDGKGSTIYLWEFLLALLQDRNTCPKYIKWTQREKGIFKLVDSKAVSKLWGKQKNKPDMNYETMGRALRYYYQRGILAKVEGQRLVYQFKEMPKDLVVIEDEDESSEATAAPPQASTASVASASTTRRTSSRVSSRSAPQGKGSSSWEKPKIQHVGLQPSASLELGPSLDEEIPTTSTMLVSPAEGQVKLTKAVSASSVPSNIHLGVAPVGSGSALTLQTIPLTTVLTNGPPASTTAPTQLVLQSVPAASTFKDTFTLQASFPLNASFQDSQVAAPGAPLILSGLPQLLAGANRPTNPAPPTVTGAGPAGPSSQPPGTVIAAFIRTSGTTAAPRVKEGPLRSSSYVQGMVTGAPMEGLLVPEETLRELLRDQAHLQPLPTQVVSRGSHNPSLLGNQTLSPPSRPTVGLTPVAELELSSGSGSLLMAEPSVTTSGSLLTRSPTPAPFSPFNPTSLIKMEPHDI
Chain of ETV6 (P41212 whole entry): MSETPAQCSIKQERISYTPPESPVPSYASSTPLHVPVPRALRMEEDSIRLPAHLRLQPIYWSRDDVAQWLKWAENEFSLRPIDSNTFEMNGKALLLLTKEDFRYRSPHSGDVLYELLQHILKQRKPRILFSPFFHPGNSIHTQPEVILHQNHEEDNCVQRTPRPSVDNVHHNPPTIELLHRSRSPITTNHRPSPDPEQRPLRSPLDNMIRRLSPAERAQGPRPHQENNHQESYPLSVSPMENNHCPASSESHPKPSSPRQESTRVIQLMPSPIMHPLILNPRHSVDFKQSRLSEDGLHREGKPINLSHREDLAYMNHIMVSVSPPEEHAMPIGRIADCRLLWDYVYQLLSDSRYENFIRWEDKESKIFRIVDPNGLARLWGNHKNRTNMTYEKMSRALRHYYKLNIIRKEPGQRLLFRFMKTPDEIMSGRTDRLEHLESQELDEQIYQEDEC
Chain of CRX (O43186 whole entry): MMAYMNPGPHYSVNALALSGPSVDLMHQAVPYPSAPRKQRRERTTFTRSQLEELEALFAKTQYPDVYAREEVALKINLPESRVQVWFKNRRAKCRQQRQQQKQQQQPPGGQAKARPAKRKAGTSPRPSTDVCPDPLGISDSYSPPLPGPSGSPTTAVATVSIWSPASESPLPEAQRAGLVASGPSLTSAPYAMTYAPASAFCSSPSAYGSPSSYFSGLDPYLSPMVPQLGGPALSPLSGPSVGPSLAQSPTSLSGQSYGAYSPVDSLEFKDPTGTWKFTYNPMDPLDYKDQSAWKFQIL
Chain of HSF1 (Q00613 whole entry): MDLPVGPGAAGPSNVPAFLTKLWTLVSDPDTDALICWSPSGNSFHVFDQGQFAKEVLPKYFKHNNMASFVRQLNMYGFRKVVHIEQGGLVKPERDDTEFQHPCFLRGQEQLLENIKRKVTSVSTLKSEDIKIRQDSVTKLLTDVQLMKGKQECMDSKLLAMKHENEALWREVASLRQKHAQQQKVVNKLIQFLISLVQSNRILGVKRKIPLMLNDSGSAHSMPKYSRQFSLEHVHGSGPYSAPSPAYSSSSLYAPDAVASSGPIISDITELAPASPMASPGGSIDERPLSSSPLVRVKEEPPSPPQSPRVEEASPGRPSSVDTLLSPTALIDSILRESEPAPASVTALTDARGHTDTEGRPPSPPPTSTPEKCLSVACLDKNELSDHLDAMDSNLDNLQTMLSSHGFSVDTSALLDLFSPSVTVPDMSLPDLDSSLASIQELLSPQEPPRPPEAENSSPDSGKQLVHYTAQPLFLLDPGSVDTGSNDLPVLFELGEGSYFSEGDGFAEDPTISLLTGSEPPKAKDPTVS

TCCTGC
binding signal (FEV): 1.62 fold enrichment (6-mer frequency, TF over GST control)
binding signal (ETV5): 1.83 fold enrichment (6-mer frequency, TF over GST control)
binding signal (HSF1): 1.25 fold enrichment (6-mer frequency, TF over GST control)
binding signal (SPIC): 1.68 fold enrichment (6-mer frequency, TF over GST control)
binding signal (ELF4): 1.56 fold enrichment (6-mer frequency, TF over GST control)
binding signal (ELK4): 1.36 fold enrichment (6-mer frequency, TF over GST control)
binding signal (ETV2): 1.49 fold enrichment (6-mer frequency, TF over GST control)
binding signal (ELF3): 1.75 fold enrichment (6-mer frequency, TF over GST control)
binding signal (CRX): 1.26 fold enrichment (6-mer frequency, TF over GST control)
binding signal (ETV1): 1.6 fold enrichment (6-mer frequency, TF over GST control)
binding signal (ERF): 1.43 fold enrichment (6-mer frequency, TF over GST control)
binding signal (ETV3L): 1.71 fold enrichment (6-mer frequency, TF over GST control)
binding signal (ETS2): 1.65 fold enrichment (6-mer frequency, TF over GST control)
binding signal (SPDEF): 1.98 fold enrichment (6-mer frequency, TF over GST control)
binding signal (ETV7): 1.69 fold enrichment (6-mer frequency, TF over GST control)
binding signal (ELF5): 2.12 fold enrichment (6-mer frequency, TF over GST control)
binding signal (ETV3): 1.73 fold enrichment (6-mer frequency, TF over GST control)
binding signal (ETV6): 1.77 fold enrichment (6-mer frequency, TF over GST control)
